We go through 38 compounds from PubChem BioAssay (EPA / NIEHS).

Calls of active or inactive are those of the source. How the source made its calls: active means hit-call score of the fitted dose curve at least 0.9, where 1 is the maximum; inactive means score below 0.9.

For orientation: AC50 means the concentration giving half of the maximal activity seen.

Chain of Hepatocyte nuclear factor 6 (Homo sapiens) (Q9UBC0 whole entry, looked up, the tested form may be a part): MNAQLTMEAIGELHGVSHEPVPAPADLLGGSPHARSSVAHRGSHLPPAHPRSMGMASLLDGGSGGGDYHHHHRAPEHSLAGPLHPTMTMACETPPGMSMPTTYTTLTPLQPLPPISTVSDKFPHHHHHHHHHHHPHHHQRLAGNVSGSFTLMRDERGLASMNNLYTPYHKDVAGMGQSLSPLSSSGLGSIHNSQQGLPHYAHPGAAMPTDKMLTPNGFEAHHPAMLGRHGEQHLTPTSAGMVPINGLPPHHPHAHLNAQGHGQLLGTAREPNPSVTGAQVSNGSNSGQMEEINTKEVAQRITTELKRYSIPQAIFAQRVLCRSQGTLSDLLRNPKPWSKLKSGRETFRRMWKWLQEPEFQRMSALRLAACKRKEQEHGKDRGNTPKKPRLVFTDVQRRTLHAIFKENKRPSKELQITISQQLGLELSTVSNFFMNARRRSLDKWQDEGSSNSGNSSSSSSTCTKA
Chain of Heat shock factor protein 1 (Homo sapiens) (Q00613 whole entry, looked up): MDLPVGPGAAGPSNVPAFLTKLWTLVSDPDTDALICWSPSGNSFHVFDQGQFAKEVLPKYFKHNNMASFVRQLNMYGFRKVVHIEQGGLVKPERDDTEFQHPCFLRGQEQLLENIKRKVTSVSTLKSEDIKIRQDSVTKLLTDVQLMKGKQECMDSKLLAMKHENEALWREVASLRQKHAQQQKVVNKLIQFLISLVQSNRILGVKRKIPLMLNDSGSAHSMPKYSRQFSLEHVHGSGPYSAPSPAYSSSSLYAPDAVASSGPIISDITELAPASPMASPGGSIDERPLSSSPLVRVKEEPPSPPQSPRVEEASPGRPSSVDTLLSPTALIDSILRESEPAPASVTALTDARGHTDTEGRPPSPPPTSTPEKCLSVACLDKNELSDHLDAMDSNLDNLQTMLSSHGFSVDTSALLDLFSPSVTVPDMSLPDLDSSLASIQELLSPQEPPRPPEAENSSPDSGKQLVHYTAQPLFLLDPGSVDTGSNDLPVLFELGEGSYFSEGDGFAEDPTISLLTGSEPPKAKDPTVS

The target in one test is Hepatocyte nuclear factor 6 (Homo sapiens) (UniProt Q9UBC0). The test can be described thus: ATG_HNF6_CIS: Attagene CIS-FACTORIAL HepG2 Assay for human Hepatocyte Nuclear Factor 6 (HNF6) (AID 2282952). The conditions noted are these: HepG2 Attagene cis-factorial HNF6 reporter transcription; actives raise or lower the signal. Summed up:
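Twenty-four-hour chemical treatment of reporter-transfected HepG2 cells precedes RNA isolation, DNase-treated reverse transcription and PCR of reporter sequences. Labelled fragments are sized by capillary electrophoresis and fitted bidirectionally versus DMSO.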
Take `O=C1O[C@@H]2[C@@H](O)[C@H](O)O[C@@H]2[C@H]1O`: the result was inactive.

For `NCCCN1CCOCC1`, the compound was called inactive.

As to `CCCCCCCCCCCCCC(=O)O`, the result was inactive.

`CCCC(=O)C(C)=O`: the compound was classed as inactive.

In the case of `COC(=O)c1ccc(C)cc1`, the result was inactive.

`CNC(=O)Oc1ccc2c(c1)[C@]1(C)CCN(C)[C@@H]1N2C`: the compound was classed as inactive.

With `BrC1CCC(Br)C(Br)CCC(Br)C(Br)CCC1Br` (stereo not drawn), the concentration at half-maximal activity (AC50) was 87 µM (active).

As to `CC1CCC(C(C)(C)O)CC1` (stereo not drawn), the compound was classed as inactive.

With `CC1CCC2CC1C2(C)C` (stereo not drawn), the compound was called inactive.

With `CCCC(=O)c1cc(O)c(O)cc1O`, the compound was called inactive.

For `C[Si](O[Si](C)(C)C)O[Si](C)(C)C`, the outcome was inactive.

As for `C=CCOC(=O)CCC1CCCCC1`, the outcome was inactive.

Consider `O=Cc1ccc(F)cc1`, for which the result was inactive.

As for `O=C(O)CCCCCCCCCCC(=O)O`, the compound was classed as inactive.

Regarding `CC(CCO)CCc1ccccc1` (stereo not drawn), the result was inactive.

Turning to `CC1=CCC2C(C1)C2(C)C` (stereo not drawn), the compound was called inactive.

With `COC(C(=O)O)c1ccccc1` (stereo not drawn), the call was inactive.

Regarding `OCc1cccnc1`, the call was inactive.

Take `Clc1cccc(Cl)n1`: the outcome was inactive.

In the case of `COc1ccc(OC)c(OC)c1`, the outcome was inactive.

In the case of `CC(C)=CCCC(C)CC=O` (stereo not drawn), the outcome was inactive.

`CC(C)(Oc1ccc(CCNC(=O)c2ccc(Cl)cc2)cc1)C(=O)O`: the compound was classed as inactive.

In the case of `Nc1ccc(F)c([N+](=O)[O-])c1`, the result was inactive.

On to `CC(CC(C)(C)C)CC(C)(C)CC(C)(C)C` (stereo not drawn), for which the compound was classed as inactive.

Consider `Cc1cccc(C)c1C`, for which the compound was classed as inactive.

In the case of `COc1c(Cl)c(Cl)c(Cl)c(Cl)c1Cl`, the compound was classed as inactive.

For the compound `Cc1c(N(C)C)c(=O)n(-c2ccccc2)n1C`, the outcome was inactive.

Take `CC(C)=CCC[C@H](C)CC=O`: the call was inactive.

As to `O=C1c2ccccc2C(=O)N1SC1CCCCC1`, the call was inactive.

For `CCCCC/C=C/C=C/C=O`, the call was inactive.

`CCCCNC(=O)NS(=O)(=O)c1ccc(C)cc1`: the call was inactive.

Regarding `CC(=O)C(C)=O`, the result was inactive.

Consider `O=C(O)c1snc(Cl)c1Cl`, for which the AC50 is 153 µM (active).

Consider `NCCOCCO`, for which the compound was classed as inactive.

Turning to `CC(=O)O[C@]1(C(C)=O)CC[C@H]2[C@@H]3C[C@H](C)C4=CC(=O)CC[C@]4(C)[C@H]3CC[C@@]21C`, the outcome was inactive.

With `COc1cccc(OC)c1`, the result was inactive.

Turning to `C=C(C)C(=O)OCCOC(=O)CC(C)=O`, the compound was classed as inactive.

Another test addresses Heat shock factor protein 1 (Homo sapiens) (UniProt Q00613). Nature of the test: ATG_HSE_CIS: Attagene CIS-FACTORIAL HepG2 Assay for human Heat Shock Transcription Factor 1 (HSE) (AID 2282953). The conditions noted are these: HepG2 HSE cis-reporter, Attagene RNA transcription; actives raise or lower the signal. Summed up:
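Reporter mRNA induction in HepG2 is measured 24 h after dosing, using transiently transfected multiplexed cis-regulated reporter units. Signal comes from capillary electrophoresis of labelled RT-PCR products, with DMSO as negative control.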
Consider `O=C1O[C@@H]2[C@@H](O)[C@H](O)O[C@@H]2[C@H]1O`, for which the call was inactive.

Turning to `NCCCN1CCOCC1`, the call was inactive.

As to `CCCC(=O)C(C)=O`, the call was inactive.

With `COC(=O)c1ccc(C)cc1`, the outcome was inactive.

On to `CNC(=O)Oc1ccc2c(c1)[C@]1(C)CCN(C)[C@@H]1N2C`, for which the outcome was inactive.

`BrC1CCC(Br)C(Br)CCC(Br)C(Br)CCC1Br` (stereo not drawn): the compound was classed as inactive.

For the compound `CC1CCC(C(C)(C)O)CC1` (stereo not drawn), the call was inactive.

Regarding `CC1CCC2CC1C2(C)C` (stereo not drawn), the outcome was inactive.

As for `CCCC(=O)c1cc(O)c(O)cc1O`, the compound was called inactive.

On to `COC(=O)C1=C(C)NC(C)=C(C(=O)OCCN(C)Cc2ccccc2)C1c1cccc([N+](=O)[O-])c1` (stereo not drawn), for which the half-maximal activity concentration (AC50) is 54.6 µM (active).

For `C[Si](O[Si](C)(C)C)O[Si](C)(C)C`, the result was inactive.

Turning to `O=Cc1ccc(F)cc1`, the call was inactive.

For the compound `O=C(O)CCCCCCCCCCC(=O)O`, the outcome was inactive.

Turning to `CC(CCO)CCc1ccccc1` (stereo not drawn), the outcome was inactive.

`CC1=CCC2C(C1)C2(C)C` (stereo not drawn): the call was inactive.

Regarding `COC(C(=O)O)c1ccccc1` (stereo not drawn), the compound was called inactive.

For the compound `OCc1cccnc1`, the outcome was inactive.

Regarding `Clc1cccc(Cl)n1`, the compound was called inactive.

Consider `COc1ccc(OC)c(OC)c1`, for which the result was inactive.

As to `CC(C)(Oc1ccc(CCNC(=O)c2ccc(Cl)cc2)cc1)C(=O)O`, the compound was called inactive.

For `Nc1ccc(F)c([N+](=O)[O-])c1`, the call was inactive.

`CC(CC(C)(C)C)CC(C)(C)CC(C)(C)C` (stereo not drawn): the compound was called inactive.

`Cc1cccc(C)c1C`: the compound was called inactive.

As for `COc1c(Cl)c(Cl)c(Cl)c(Cl)c1Cl`, the outcome was inactive.

With `Cc1c(N(C)C)c(=O)n(-c2ccccc2)n1C`, the call was inactive.

Consider `O=C1c2ccccc2C(=O)N1SC1CCCCC1`, for which the half-maximal activity concentration (AC50) is 37.9 µM (active).

Consider `CCCCNC(=O)NS(=O)(=O)c1ccc(C)cc1`, for which the compound was called inactive.

Take `CC(=O)C(C)=O`: the compound was classed as inactive.

In the case of `O=C(O)c1snc(Cl)c1Cl`, the AC50 was 158 µM (active).

`NCCOCCO`: the result was inactive.

With `COc1cccc(OC)c1`, the result was inactive.

As for `C=C(C)C(=O)OCCOC(=O)CC(C)=O`, the compound was classed as inactive.

System in a further test: not listed separately
The test can be described thus: ATG_MRE_CIS: Attagene CIS-FACTORIAL HepG2 Assay for human Metal Responsive Element (MRE) (AID 2282954). To be noted: HepG2 MRE cis-reporter transcription, Attagene multiplex; actives raise or lower the signal. Summed up:
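RT-PCR/capillary electrophoresis readout of reporter mRNA, 24 h post-dosing, in HepG2 cells transfected with multiplexed cis-regulated reporter constructs. Gain or loss of signal fitted bidirectionally against DMSO baseline.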
For the compound `NCCCN1CCOCC1`, the compound was classed as inactive.

Turning to `CCCCCCCCCCCCCC(=O)O`, the result was inactive.

As for `CCCC(=O)C(C)=O`, the result was inactive.

`COC(=O)c1ccc(C)cc1`: the compound was called inactive.

Regarding `CNC(=O)Oc1ccc2c(c1)[C@]1(C)CCN(C)[C@@H]1N2C`, the outcome was inactive.

For the compound `BrC1CCC(Br)C(Br)CCC(Br)C(Br)CCC1Br` (stereo not drawn), the AC50 is 49.2 µM (active).

Consider `CC1CCC(C(C)(C)O)CC1` (stereo not drawn), for which the call was inactive.

In the case of `CCCC(=O)c1cc(O)c(O)cc1O`, the call was inactive.

Regarding `C[Si](O[Si](C)(C)C)O[Si](C)(C)C`, the compound was classed as inactive.

As to `C=CCOC(=O)CCC1CCCCC1`, the call was inactive.

In the case of `O=Cc1ccc(F)cc1`, the call was inactive.

`O=C(O)CCCCCCCCCCC(=O)O`: the compound was called inactive.

Consider `CC(CCO)CCc1ccccc1` (stereo not drawn), for which the compound was called inactive.

As to `CC1=CCC2C(C1)C2(C)C` (stereo not drawn), the compound was called inactive.

Consider `OCc1cccnc1`, for which the result was inactive.

In the case of `Clc1cccc(Cl)n1`, the compound was called inactive.

For `COc1ccc(OC)c(OC)c1`, the compound was called inactive.

With `CC(C)=CCCC(C)CC=O` (stereo not drawn), the compound was classed as inactive.

In the case of `CC(C)(Oc1ccc(CCNC(=O)c2ccc(Cl)cc2)cc1)C(=O)O`, the result was inactive.

Consider `CC(CC(C)(C)C)CC(C)(C)CC(C)(C)C` (stereo not drawn), for which the compound was called inactive.

As to `CC(C)=CCC[C@H](C)CC=O`, the compound was called inactive.

Turning to `O=C1c2ccccc2C(=O)N1SC1CCCCC1`, the result was inactive.

On to `CCCCC/C=C/C=C/C=O`, for which the result was inactive.

Take `CCCCNC(=O)NS(=O)(=O)c1ccc(C)cc1`: the compound was classed as inactive.

For `CC(=O)C(C)=O`, the result was inactive.

For the compound `NCCOCCO`, the compound was called inactive.

Turning to `CC(=O)O[C@]1(C(C)=O)CC[C@H]2[C@@H]3C[C@H](C)C4=CC(=O)CC[C@]4(C)[C@H]3CC[C@@]21C`, the half-maximal activity concentration (AC50) was 49.9 µM (active).

`COc1cccc(OC)c1`: the outcome was inactive.

For `C=C(C)C(=O)OCCOC(=O)CC(C)=O`, the compound was classed as inactive.
